Experimental findings from the supplement of paper PMC10811239 are described below.

Molecules are shown by their SMILES.

For the assay, the system named is LEGO organoid PTN (PTEN-/-; TP53-/-; NF1-/-). In words: bioluminescence (viable cell) signal fold change after vs before treatment, normalised to DMSO (ratio); higher = more tumour cell growth / less inhibition. The conditions noted are these: 10 µM; treatment time 6 days. Here is the method: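 Luc2-labelled iPSC-derived glioblastoma-like organoids (LEGOs, genotypes PT = PTEN-/-;TP53-/-, PTCC = plus CDKN2A/B-/-, PTN = plus NF1-/-) were treated with 10 uM drug for 6 days (applied every other day) at 37 C. Bioluminescence imaging was done before treatment and 2 days after the last dose. BLI signals were normalised to the DMSO control on the same day and then to the pre-treatment signal (N=3).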
For `C[C@H]1COc2c(N3CCN(C)CC3)c(F)cc3c(=O)c(C(=O)O)cn1c23` [Levofloxacin], the bioluminescence is 0.861.
Turning to `Nc1nc(NC2CC2)c2ncn([C@H]3C=C[C@@H](CO)C3)c2n1.Nc1nc(NC2CC2)c2ncn([C@H]3C=C[C@@H](CO)C3)c2n1.O=S(=O)(O)O` [Abacavir sulfate], the bioluminescence was 1.95.
As for `CO[C@H]1C[C@@H]2CC[C@@H](C)[C@@](O)(O2)C(=O)C(=O)N2CCCC[C@H]2C(=O)O[C@H]([C@H](C)C[C@@H]2CC[C@@H](OC(=O)C(C)(CO)CO)[C@H](OC)C2)CC(=O)[C@H](C)/C=C(\C)[C@@H](O)[C@@H](OC)C(=O)[C@H](C)C[C@H](C)/C=C/C=C/C=C/1C` [Temsirolimus], the figure is 0.856; as for `CCc1cc2c(cc1N1CCC(N3CCOCC3)CC1)C(C)(C)c1[nH]c3cc(C#N)ccc3c1C2=O` [Alectinib], 0.961; as for `NC(=O)N1c2ccccc2CC(=O)c2ccccc21` [Oxcarbazepine], 1.05.
On to `CNCC[C@@H](Oc1ccccc1C)c1ccccc1.Cl` [Atomoxetine hydrochloride], for which the bioluminescence amounted to 1.97.
`O=c1[nH]cnc2c1ncn2[C@H]1CC[C@@H](CO)O1` [Didanosine]: the bioluminescence was 0.81.
On to `S=c1nc[nH]c2nc[nH]c12` [Mercaptopurine], for which the bioluminescence was 0.946.
Regarding `CCN(CC)C(=O)[C@@]1(c2ccccc2)C[C@H]1CN.Cl` [Milnacipran ((1S-cis) hydrochloride)], the bioluminescence was found to be 0.808.
In the case of `CC(C)Nc1cccnc1N1CCN(C(=O)c2cc3cc(NS(C)(=O)=O)ccc3[nH]2)CC1.CS(=O)(=O)O` [Delavirdine mesylate], the bioluminescence is 1.76.
As to `C/C(O)=C(\C#N)C(=O)Nc1ccc(C(F)(F)F)cc1` [Teriflunomide], the bioluminescence was found to be 2.32.
Take `Nc1ncnc2c1ncn2[C@@H]1O[C@H](CO)[C@@H](O)[C@H]1O` [Adenosine]: the bioluminescence worked out at 0.654.
As for `CC1(C)O[C@@H]2[C@@H](CO[C@@]3(COS(N)(=O)=O)OC(C)(C)O[C@@H]23)O1` [Topiramate], the figure is 5.65; as for `CCn1c(=O)c2c(nc(/C=C/c3ccc(OC)c(OC)c3)n2C)n(CC)c1=O` [Istradefylline], 6.31.
On to `CN(C)C(=N)NC(=N)N` [Metformin], for which the bioluminescence was 2.37.
On to `FC(F)(F)C(Cl)Br` (configuration not stated) [Anestan], for which the bioluminescence is 1.3.
Consider `CC(=O)c1c(C)c2cnc(Nc3ccc(N4CCNCC4)cn3)nc2n(C2CCCC2)c1=O.O=S(=O)(O)CCO` [Palbociclib Isethionate], for which the bioluminescence is 1.14.
For `CNCCCC1c2ccccc2C=Cc2ccccc21.Cl` [Protriptyline hydrochloride], the bioluminescence came out at 1.14.
On to `C[C@H](Cn1cnc2c(N)ncnc21)OCP(=O)(O)O` [Tenofovir], for which the bioluminescence came out at 1.12.
Take `CO/N=C(\C(=O)N[C@@H]1C(=O)N2C(C(=O)[O-])=C(COC(C)=O)CS[C@H]12)c1csc(N)n1.[Na+]` [Cefotaxime sodium]: the bioluminescence came out at 0.707.
For `O=C(CCCN1CC=C(n2c(=O)[nH]c3ccccc32)CC1)c1ccc(F)cc1` [Droperidol], the bioluminescence turned out to be 0.372.
Turning to `NC(=O)N1c2ccccc2C=Cc2ccccc21` [Carbamazepine], the bioluminescence was found to be 1.42.
As for `CS(=O)(=O)CCNCc1ccc(-c2ccc3ncnc(Nc4ccc(OCc5cccc(F)c5)c(Cl)c4)c3c2)o1` [Lapatinib], the figure is 1.93; as for `CCc1nn(CCCN2CCN(c3cccc(Cl)c3)CC2)c(=O)n1CCOc1ccccc1.Cl` [Nefazodone hydrochloride], 0.52; as for `CC(CN(C)C)CN1c2ccccc2CCc2ccccc21.O=C(O)/C=C\C(=O)O` (configuration not stated) [Trimipramine maleate], 1.58.
Consider `COc1ccc(Cl)cc1C(=O)NCCc1ccc(S(=O)(=O)NC(=O)NC2CCCCC2)cc1` [Glyburide], for which the bioluminescence worked out at 1.61.
As for `N[C@H]1CONC1=O` [L-Cycloserine], the bioluminescence was found to be 0.884.
`C=CC(=O)Nc1cc(Nc2nccc(-c3cn(C)c4ccccc34)n2)c(OC)cc1N(C)CCN(C)C` [Osimertinib]: the bioluminescence came out at 0.0227.
On to `Cc1oncc1C(=O)Nc1ccc(C(F)(F)F)cc1` [Leflunomide], for which the bioluminescence came to 3.5.
For the compound `OCCN1CCN(CCCN2c3ccccc3Sc3ccc(Cl)cc32)CC1` [Perphenazine], the bioluminescence was found to be 1.74.
For the compound `CN(C)CCC[C@@]1(c2ccc(F)cc2)OCc2cc(C#N)ccc21.O=C(O)C(=O)O` [Escitalopram Oxalate], the bioluminescence turned out to be 0.956.
For `CN(Cc1cnc2nc(N)nc(N)c2n1)c1ccc(C(=O)N[C@@H](CCC(=O)O)C(=O)O)cc1` [Methotrexate], the bioluminescence came to 0.813.
